Inconclusive results are not listed. The source made the active and inactive calls. Calls follow the shape of the dose curve; as a rule, active = well fitted curve in the direction sought with a large enough effect; inconclusive = small, poorly fitted or top-dose-only effect, or another doubt; inactive = no such curve, though single readings can be large; an effect the other way counts as inactive or inconclusive.
What was measured:
[1] = biological target: Calcium and integrin-binding protein 1 (Homo sapiens) (UniProt Q99828); test: Primary qHTS for Identification of Calcium Integrin Binding Protein 1 (CIB1) Competitor (AID 1508620);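 also: GST tagged CIB1 binding a fluorescein labelled alphaIIb integrin peptide tracer; top concentration of the series differs between compounds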
Chain of Calcium and integrin-binding protein 1 (Homo sapiens) (Q99828 whole entry, looked up): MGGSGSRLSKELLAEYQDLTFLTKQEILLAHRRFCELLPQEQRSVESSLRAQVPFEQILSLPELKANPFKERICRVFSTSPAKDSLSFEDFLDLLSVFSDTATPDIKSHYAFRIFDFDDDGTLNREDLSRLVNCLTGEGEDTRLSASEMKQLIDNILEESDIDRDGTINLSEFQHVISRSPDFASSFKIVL
Procedure, shortened: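 CIB1-GST (1 uM final) and compound incubated 15 min at room temperature before adding FITC-alphaIIb peptide tracer (100 nM final). Competition for binding read by fluorescence polarization (ex 480, em 540) after another 15 min at room temperature.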

[2] = Primary qHTS for inhibitors of nuclear receptor binding SET domain protein 2 (NSD2) in an isogenic RCH-ACV NSD2 p.E1099K mutant (9B) (AID 1645876); also: nearly all actives have a fitted effect of over 70% in size
[3] = Primary qHTS for inhibitors of nuclear receptor binding SET domain protein 2 (NSD2) in an RCH-ACV wild type WT cells (2C) (AID 1645877); also: nearly all actives have a fitted effect of over 70% in size
% is scaled to controls: 0 for no effect and ±100 for the full control effect.

CCN1CCN(C(=O)N[C@@H](C(=O)N[C@@H]2C(=O)N3[C@@H]2SC(C)(C)[C@@H]3C(=O)O)c2ccccc2)C(=O)C1=O
inactive: Potency [1] | Potency [2] | Potency [3]

COc1cc(O)cc(C)c1C(=O)OC1C(CO)OC(n2ccc(=O)[nH]c2=O)C1OC(C)=O (configuration not stated)
inactive: Potency [1] | Potency [2] | Potency [3]

COc1cc(/C=C/C(=O)O[C@H]2C[C@@H]3C(C(=O)O)=CO[C@@H](O[C@@H]4O[C@H](CO)[C@@H](O)[C@H](O)[C@H]4O)[C@@H]3[C@H]2C)ccc1O
inactive: Potency [1] | Potency [2] | Potency [3]

CC1C2=CC(=O)OC2(O)CC2C1C(OC(=O)c1ccccc1)C(OC(=O)c1ccccc1)C1(O)C2(C)CCC(O)C1(C)C(=O)O (configuration not stated)
inactive: Potency [1] | Potency [2] | Potency [3]

Nc1ccc(-n2nc(C(F)(F)F)cc2C(F)(F)F)cc1
inactive: Potency [1] | Potency [2] | Potency [3]

CC(O)C(O)/C=C/C=C/C(=O)O[C@@H]1C=C(C(=O)O)[C@](O)(CO)[C@@]2(C)CCCC(C)(C)[C@H]12 (some centres not stated)
inactive: Potency [1] | Potency [2] | Potency [3]

COc1cc(C)c(C(=O)NC2C(C)OC(OC3CCC(C)C4C3C=C(C)C3/C(C)=C\CC/C(C)=C/C5(C)C=C(C(=O)O)C(C)CC56OC(=O)/C(=C(\O)C34C)C6=O)C(O)C2(C)O)c(O)c1 (configuration not stated)
inactive: Potency [1] | activity change, negative = viability loss [2] 4.33% [at 9.23 µM] | outcome [3] inactive [at 9.23 µM]

CC1CCC2C(C)(C)C(O)C(O)CC2(C)C12Cc1c(O)cc(CO)c(C=O)c1O2 (configuration not stated)
inactive: Potency [1] | Potency [2] | Potency [3]

CC(=O)O[C@@H]1[C@H](O[C@@H]2OC[C@](O)(CO)[C@H]2O)[C@@H](O[C@@H]2O[C@@H](C)[C@H](O)[C@@H](O[C@@H]3O[C@H](CO)[C@@H](O)[C@H](O)[C@H]3O)[C@H]2O)[C@H](OC(=O)[C@]23CCC(C)(C)C[C@H]2C2=CCC4[C@@]5(C)C[C@H](O)[C@H](O[C@@H]6O[C@H](C(=O)O)[C@@H](O)[C@H](O)[C@H]6O)[C@@](C)(C(=O)O)C5CC[C@@]4(C)[C@]2(C)CC3)O[C@@H]1C (some centres not stated)
inactive: activity change, negative = inhibition [1] 4.9% [at 12.4 µM] | activity change, negative = viability loss [2] 4.2% [at 9.23 µM] | outcome [3] inactive [at 9.23 µM]

COc1cc2c(cc1O)CC(O)(CO)C(CO)C2c1ccc(OC2OC(CO)C(O)C(O)C2O)c(OC)c1 (configuration not stated)
inactive: Potency [1] | Potency [2] | Potency [3]

CC1=C(CO)C2(C)CCCC(C)(C)C2C(O)C1O (configuration not stated)
inactive: Potency [1] | Potency [2] | Potency [3]

CSCC1OC(n2cnc3c(=O)[nH]cnc32)C(O)C1O (configuration not stated)
inactive: Potency [1] | Potency [2] | Potency [3]

CC(C)C1CCC(CO)=CC1/C=C(\CO)C(=O)OCC1(O)CCC(C(C)C)C2C=C(C(=O)O)COC(=O)C21 (configuration not stated)
inactive: Potency [1] | Potency [2] | Potency [3]

CC1=C(CO)CC(C(C)C2CCC3C4CC=C5CC(OC6OC(COC7OC(CO)C(O)C(O)C7O)C(O)C(O)C6O)CC(O)C5(C)C4CCC23C)OC1=O (configuration not stated)
inactive: Potency [1] | Potency [2] | Potency [3]

COC(=O)C1C(c2ccc(O)cc2)C(C(=O)O)C1c1ccc(O)cc1 (configuration not stated)
inactive: Potency [1] | Potency [2] | Potency [3]

CC1CC(=O)C2=C(O1)OC1(C)CCC3C(C)(C)C4OC4C(=O)C3(C)C1C2 (configuration not stated)
inactive: Potency [1] | Potency [2] | Potency [3]

CC1(C)CC[C@]2(C(=O)O[C@@H]3O[C@H](CO[C@@H]4O[C@H](CO)[C@@H](O)[C@H](O)[C@H]4O)[C@@H](O)[C@H](O[C@@H]4O[C@H](CO)[C@@H](O)[C@H](O)[C@H]4O)[C@H]3O)CC[C@]3(C)C(=CCC4[C@@]5(C)CC[C@H](O[C@@H]6OC[C@@H](O)[C@H](O)[C@H]6O)[C@@](C)(C(=O)O)C5CC[C@]43C)[C@@H]2C1 (some centres not stated)
inactive: Potency [1] | activity change, negative = viability loss [2] 0.102% [at 9.23 µM] | outcome [3] inactive [at 9.23 µM]

C[C@@H]1O[C@@H](O[C@H]2[C@H](O)[C@@H](O)[C@H](OC(=O)[C@]34CCC(C)(C)C[C@H]3C3=CCC5[C@@]6(C)CC[C@H](O[C@@H]7O[C@H](C(=O)O)[C@@H](O)[C@H](O)[C@H]7O)C(C)(C)C6CC[C@@]5(C)[C@]3(C)CC4)O[C@@H]2CO)[C@H](O)[C@H](O)[C@H]1O (some centres not stated)
inactive: Potency [1] | activity change, negative = viability loss [2] -5.91% [at 9.23 µM] | activity change, negative = cell killing [3] -1.6% [at 9.23 µM]

C/C(=C\C1CCC(C)C2CCC3(C)OC123)C(=O)O (configuration not stated)
inactive: Potency [1] | Potency [2] | Potency [3]

C/C=C/C1OC2=C(C(=O)OC2(C)O)C(O)C1O (configuration not stated)
inactive: Potency [1] | Potency [2] | Potency [3]

CC1=C(CCC(C)O[C@@H]2O[C@H](CO)[C@@H](O)[C@H](O)[C@H]2O)C(C)(C)CC(O)C1 (some centres not stated)
inactive: Potency [1] | Potency [2] | Potency [3]

COc1cc(C(=O)OCC2=CCC3C(C(=O)O)=COC(O[C@@H]4O[C@H](CO)[C@@H](O)[C@H](O)[C@H]4O)C23)ccc1O (some centres not stated)
inactive: Potency [1] | Potency [2] | Potency [3]

CCC/C=C1\OC(=O)C2=C1CCC(O)C2O (configuration not stated)
inactive: Potency [1] | Potency [2] | Potency [3]

C/C(=C\CCC(C)(C)O)CCO[C@@H]1O[C@H](CO[C@@H]2O[C@@H](C)[C@H](O)[C@@H](O)[C@H]2O)[C@@H](O)[C@H](O)[C@H]1O
inactive: Potency [1] | Potency [2] | Potency [3]

From PubChem BioAssay (NCATS)
